The whole screen tested about 300,000 compounds, of which about 3,200 (1.1%) were called active. For the sample, actives were picked, then their nearest neighbours and some compounds at random. A number with no mark means an inactive call.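 How the source made its calls: active means inhibition above the campaign mean inhibition plus 3 SD (cut at about 35% in these data); inactive means the rest.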

The target of the experiment is Glutathione S-transferase omega-1 (Homo sapiens) (UniProt P78417). Briefly: inhibitors of recombinant GSTO1, primary screen, counter-screen for RBBP9 inhibitor project, biochemical, fluorescence polarization (AID 1974).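 Further: 0% = GSTO1-1 with DMSO and 100% = wells lacking GSTO1-1 enzyme.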 As to conditions: recombinant GSTO1, activity-based probe fluorescence polarization; at 5.96 µM; hits give high values.
Glutathione S-transferase omega-1 (Homo sapiens), sequence (P78417 whole entry, looked up): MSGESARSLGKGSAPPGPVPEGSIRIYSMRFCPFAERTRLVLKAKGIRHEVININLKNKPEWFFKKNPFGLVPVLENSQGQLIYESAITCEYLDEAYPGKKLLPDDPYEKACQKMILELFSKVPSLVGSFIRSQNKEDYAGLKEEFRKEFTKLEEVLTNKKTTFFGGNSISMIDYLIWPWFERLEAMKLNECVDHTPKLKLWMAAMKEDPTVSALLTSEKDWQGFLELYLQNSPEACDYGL
Take `Cc1c(C)n2c(SCC(=O)NC3CCCC3)nnc2[nH]c1=O`: the inhibition is 3.72%.

As to `Oc1ccc2ccccc2c1N=Nc1nccs1`, the inhibition is 52% (active).

Turning to `CCOc1ccc(/C=C/C(=O)OCC(=O)c2ccccc2OC)cc1OC`, the inhibition was -2.58%.

Regarding `Cc1cccc(C(C)C)c1NC(=O)COC(=O)C1CC(=O)N(Cc2ccccc2)C1` (stereo unspecified), the inhibition is 7.97%.

Turning to `CCCC(=O)N1c2ccccc2NC2=C(C(=O)CCC2)C1c1ccc(F)cc1` (stereo unspecified), the inhibition is -0.62%.

Take `CCOC(=O)c1cc(NC(=O)c2cccnc2)ccn1`: the inhibition was 11.6%.

Turning to `N#CC1=C(N)C(C#N)(C#N)[C@H](c2ccsc2)[C@H]2COCC=C12`, the inhibition was 10.3%.

Regarding `CC(NC(=O)c1ccccc1F)c1cccc2ccccc12` (stereo unspecified), the inhibition is 2.21%.

With `CC1C(=O)Nc2ccccc2N1C(=O)c1ccc(F)cc1F` (stereo unspecified), the inhibition is 52.8% (active).

As to `S=c1[nH]nc(-c2ccc(Cl)cc2)n1CC1CCCO1` (stereo unspecified), the inhibition was 6.47%.

Turning to `Cc1ccccc1Cn1c(=O)[nH]c2ccccc21`, the inhibition was 8.19%.

For `CCc1noc(C)c1C(=O)N1CCCSC1=Nc1ccccc1OC`, the inhibition is -0.08%.

For `COc1ccc(N(C(=O)c2cccnc2)S(=O)(=O)c2ccc3c(c2)n(C)c(=O)n3C)cc1`, the inhibition is 9.41%.

For the compound `Clc1ccc(N/N=C/c2cccs2)nn1`, the inhibition is 6.83%.

In the case of `O=C(N/N=C/c1ccc(O)c(O)c1)C1c2ccccc2Oc2ccccc21`, the inhibition is 35.5% (active).

In the case of `COC(=O)CCCC1=CC2=CC(=O)C(C)(OC(=O)c3cccs3)C(=O)C2=CN1c1cccc(C#N)c1` (stereo unspecified), the inhibition is 10.6%.

As to `NNC(=O)c1oc2nc(-c3ccccc3)cc(-c3ccco3)c2c1N`, the inhibition is 38.1% (active).

In the case of `Cc1onc(-c2c(F)cccc2Cl)c1C(=O)N(C)CC(=O)Nc1cccc(F)c1`, the inhibition was 6.99%.

Turning to `CCOc1ccc(C(c2c(C)[nH][nH]c2=O)c2c(C)[nH][nH]c2=O)cc1OCC`, the inhibition is 23.6%.

Consider `CC(C)Cn1c(N)c(C(=O)NCc2cccs2)c2nc3ccccc3nc21`, for which the inhibition was 38.5% (active).

Regarding `CC(C)CNC(=O)C(=O)Nc1ccc(N(C)C)cc1`, the inhibition was 4.12%.

Regarding `COc1ccc(NS(=O)(=O)c2ccc(O)c(C(=O)OCC(=O)NC3CCCCC3)c2)cc1`, the inhibition was -9.76%.

Take `Cc1ccc(NC(=O)C2CC(=O)N(c3ccc4c(c3)OCCO4)C2)cc1S(=O)(=O)N1CCCCCC1` (stereo unspecified): the inhibition was 0.87%.

Turning to `COc1cc(/C=N/NC(=O)c2cc(-c3ccccc3C)nc3ccccc23)cc(OC)c1O`, the inhibition is 3%.

For the compound `Cc1cc(Cl)c(S(=O)(=O)N(C)C)cc1OCC(N)=O`, the inhibition was -3.27%.

Regarding `COc1ccc(C(CNC(=O)c2ccc(NS(=O)(=O)c3ccc(F)c(C)c3)cc2)N(C)C)cc1` (stereo unspecified), the inhibition is -9.5%.

With `O=C(COC(=O)CNS(=O)(=O)c1ccc(F)c(F)c1F)NC1CCCC1`, the inhibition is 14.3%.

For the compound `COc1ccccc1N(C)S(=O)(=O)c1ccc(Cl)c(C(=O)Nc2ccncc2)c1`, the inhibition was 1.75%.

On to `CN(CC(=O)Nc1cccc(F)c1)C(=O)C1CSC2(C)CCC(=O)N12` (stereo unspecified), for which the inhibition was -10.9%.

On to `O=C(CCn1c(SCC(=O)c2ccccc2)nc2ccccc2c1=O)NCc1ccc(F)cc1`, for which the inhibition was 62.5% (active).

For `Cc1ccc2nc(NC(=O)C3CSC4(C)CCC(=O)N34)sc2c1` (stereo unspecified), the inhibition was 1.93%.

Consider `Cc1nn(-c2ccccc2)c(C)c1NC(=O)CCl`, for which the inhibition is 82.7% (active).

Consider `O=C(Cc1c[nH]c2ccccc12)OCCOC(=O)Cc1c[nH]c2ccccc12`, for which the inhibition was -2.78%.

As for `CCOC(=O)C(C)N(c1ccccc1Cl)S(C)(=O)=O` (stereo unspecified), the inhibition was 2.86%.

As to `O=C(Nc1ccc(S(=O)(=O)Nc2nccs2)cc1)c1cc(-c2ccncc2)nc2ccccc12`, the inhibition is 44.3% (active).

On to `CCN(CC(=O)Nc1c(F)cccc1F)C(=O)c1ccc(S(=O)(=O)N2CCCCC2)cc1`, for which the inhibition is 3.32%.

As for `O=[N+]([O-])c1ccc(N/N=C2/CCCCC2c2ccccn2)c([N+](=O)[O-])c1` (stereo unspecified), the inhibition is 27.8%.

`COc1ccc(C=Nc2cccc3ncccc23)cc1`: the inhibition is 6.91%.

For the compound `COc1ccc(C(=O)Oc2ccc(-c3nnco3)cc2)cc1S(=O)(=O)N1CCOCC1`, the inhibition is 8.84%.

Take `c1ccc(CSc2nnc(-c3ccco3)c(-c3ccco3)n2)cc1`: the inhibition is 59.8% (active).

As to `O=C(Oc1ccc(-c2nnco2)cc1)c1ccc(F)c(S(=O)(=O)N2CCOCC2)c1`, the inhibition is 3.94%.

For the compound `COc1ccc(Cl)cc1NC(=O)CN1CCN(C(=O)N2CCOCC2)CC1`, the inhibition was 1.76%.

Regarding `O=C(c1cccnc1)N(c1cc2sc(=O)oc2c2ccccc12)S(=O)(=O)c1ccccc1`, the inhibition was 66.5% (active).

In the case of `COC(=O)c1ccc(CSc2nncn2N)cc1`, the inhibition is 61% (active).

Take `CC1(C)C/C(=N/Nc2ccc([N+](=O)[O-])cc2[N+](=O)[O-])C(C)(C)O1`: the inhibition was -2.6%.

`COc1ccc2c(c1)SC(C)CC2=O` (stereo unspecified): the inhibition is -1.85%.

As for `OCC[C@H]1C[C@@H](O)[C@H](O)[C@@]2(OCCc3ccccc32)O1`, the inhibition was 7.38%.

Regarding `CN(C)CCn1c2c(c(SCC(=O)NCc3ccccc3)nc1=O)CCC2`, the inhibition was 0.7%.

With `CC1=CC(C)(C)Nc2ccc(OC(=O)CN3C(=O)C4CCCCC4C3=O)cc21` (stereo unspecified), the inhibition is 48.4% (active).

Regarding `Cc1ccc(S(=O)(=O)N(C)c2ccc(OCC(=O)OCC(=O)N(CC#N)c3ccccc3)cc2)cc1`, the inhibition is 2.81%.

Consider `CC(=O)N1CCN(C(=O)c2cc(-c3ccc(C)o3)nc3ccccc23)CC1`, for which the inhibition was 5.42%.

As to `Cc1ccc2c(c1)N(CC(=O)NCC1CCCO1)C(=O)CO2` (stereo unspecified), the inhibition is -3.07%.

With `O=[N+]([O-])c1ccccc1NCc1ccc(Cl)cc1`, the inhibition was 1.08%.

On to `CCCS(=O)(=O)Nc1c(C(=O)O)[nH]c2ccccc12`, for which the inhibition is 0.73%.

With `COc1ccc(C)cc1Nc1nc(-c2c(C)[nH]c3ccccc23)cs1`, the inhibition is 0.17%.

On to `COc1ccc2oc(=O)c(C(=O)NCc3ccccn3)cc2c1`, for which the inhibition is 3.7%.

`Cc1ccc(NC(=O)C(C)OC(=O)Cc2c[nH]c3ccccc23)cc1S(=O)(=O)N1CCOCC1` (stereo unspecified): the inhibition is 11.7%.

For `Cc1c(-c2cccc(Cl)c2)nc2ccccc2c1C(=O)OCC(=O)N(C)C1CCS(=O)(=O)C1` (stereo unspecified), the inhibition is -6.81%.

`C#CCOCCOCCOCCNc1nc(N2CCN(C(=O)[C@H](CCCCN)n3cc(CCC(=O)O)nn3)CC2)nc(N2CCN(C(=O)[C@H](CCCCN)n3cc(CC(C)O)nn3)CC2)n1` (stereo partly specified): the inhibition is 5.45%.

With `Cc1onc(C(=O)NN)c1-c1csc(COc2ccccc2)n1`, the inhibition was 10.4%.

As to `O=C(c1nnc(-c2ccc(Cl)cc2)o1)C1CCCC1`, the inhibition was -2.2%.

As to `COc1cc(/C=N/NC(=O)c2cc(C)n(-c3ccc(F)cc3)c2C)cc(OC)c1O`, the inhibition was 35.7% (active).

With `Cc1ccnc(NC(=O)CNC(=O)c2ccccc2)c1`, the inhibition is -2.68%.

As for `O=C(NCC1CC1)c1onc(CSc2ccccc2)c1C(=O)NCC1CC1`, the inhibition was 4.37%.

Regarding `CC1(C)Cc2ccccc2-c2[nH]c(=S)[nH]c(=O)c21`, the inhibition was 3.5%.

Take `CN1CCN(/N=C2/C(=O)Nc3ccc([N+](=O)[O-])cc32)CC1`: the inhibition is 37.1% (active).

Take `COc1ccc(S(=O)(=O)NCCCc2ccccc2)cc1`: the inhibition is 6.84%.

With `CC(C)(C)OC(=O)c1c(N)n(CCCN2CCCC2=O)c2nc3ccccc3nc12`, the inhibition was 63.9% (active).

For `COc1ccc(-c2cc(=O)c3c(O)cc(O[C@@H]4O[C@H](CO[C@@H]5O[C@@H](C)[C@H](O)[C@@H](O)[C@H]5O)[C@@H](O)[C@H](O)[C@H]4O)cc3o2)cc1O`, the inhibition is 6.25%.

Take `Cc1cccc(C)c1NC(=O)CNC(=O)c1c(C)nn(-c2ccccc2)c1C`: the inhibition is -1.44%.

With `CCN(CCCNC(=O)c1ccc2c(c1)NC(=O)CN2C)c1cccc(C)c1`, the inhibition is 52.9% (active).

Consider `CN(C)CCN(C(=O)CN1C(=O)c2ccccc2C1=O)c1nc2cc3c(cc2s1)OCCO3`, for which the inhibition was 1.93%.

In the case of `CS(=O)(=O)c1ccc(C(=O)OCC(=O)NNC(=O)COc2ccc(Cl)cc2)cc1`, the inhibition is 1.2%.

As to `CCOc1ccc(S(=O)(=O)N2CCN(C(=S)NCC3CCCO3)CC2)cc1` (stereo unspecified), the inhibition is 2.59%.

Take `O=C(CNC(=O)C1COc2ccccc2O1)N/N=C/c1cc(Br)c(O)c(Br)c1` (stereo unspecified): the inhibition is -6.29%.

Take `COC(=O)CCCC1=CC2=C(c3ccccc3)C(=O)C(C)(OC(=O)C3CCCC3)C(=O)C2=CN1c1ccc(OC)cc1` (stereo unspecified): the inhibition was 40% (active).

For `CCCCN(C(=O)CCNC(=O)NC12CC3CC(CC(C3)C1)C2)c1c(N)n(CCCC)c(=O)[nH]c1=O`, the inhibition was -0.02%.

As to `Clc1ccccc1CSc1nnc(-c2ccco2)c(-c2ccco2)n1`, the inhibition is 53% (active).

Take `Cc1ccc(N(Cc2cc3ccccc3[nH]c2=O)C(=O)c2cccs2)cc1`: the inhibition is 0.73%.

Take `Cc1ccc(C(=O)OCC(=O)N2CC(C)CC(C)C2)cc1S(=O)(=O)N1CCCCC1` (stereo unspecified): the inhibition is 1.6%.

As for `O=C(c1cc2cc(Br)cc(Br)c2oc1=O)N1CCOCC1`, the inhibition was 5.88%.

For `CCOc1ccc(N2CC(C(=O)N/N=C/c3sccc3C)CC2=O)cc1` (stereo unspecified), the inhibition was 8.53%.

Regarding `Cc1coc2c(O)cc3c(c12)OC1(N2CCCCC2)C(=O)NCCCC31` (stereo unspecified), the inhibition is 74.4% (active).

For `Cc1nc2ccccc2c(=O)n1-c1ccc(NS(=O)(=O)c2ccc(F)cc2F)cc1`, the inhibition was -1.88%.

For the compound `CO[C@@H]1[C@@H](OC(N)=O)[C@@H](O)C(Oc2ccc3c(O)c(NC(=O)c4ccc(O)c(CC=C(C)C)c4)c(=O)oc3c2C)OC1(C)C` (stereo partly specified), the inhibition was 2.82%.

Regarding `COc1cc(NC(=O)CSC(=S)N2CCCC2)c(OC)cc1Cl`, the inhibition is 1.86%.

In the case of `O=C(CN1C(=O)C2C3CCC(C3)C2C1=O)Oc1ccc2ccccc2c1` (stereo unspecified), the inhibition was 12.6%.

`CCN1CCN(C(=O)N[C@@H](C(=O)N[C@@H]2C(=O)N3C(C(=O)O)=C(CSc4nnnn4C)CS[C@H]23)c2ccc(O)cc2)C(=O)C1=O`: the inhibition was -2.08%.

On to `O=C(CSC(=S)N1CCOCC1)c1cc(Br)cc(Br)c1O`, for which the inhibition is -51.7%.

`COc1ccccc1C1C(C#N)=C(N)Oc2c1c(-c1ccccc1)nn2-c1ccccc1` (stereo unspecified): the inhibition was 59.1% (active).

As to `COC1(C2=NCCN2)COc2ccccc2O1` (stereo unspecified), the inhibition is 10.3%.

By inhibition is commonly meant the drop in the measured response relative to a control, in per cent.

Source of the values: PubChem BioAssay AID1974 (The Scripps Research Institute Molecular Screening Center, 2009).
